Bioassay records as filed in PubChem.
Compounds with a hit are over-represented: about 3.4% of the library has one in this group of screens.
Mcl1-Bid inh: Mcl-1/Bid binding inhibitors, primary screen, biochemical, TR-FRET, 1536-well; hit rate 0.97% among 220,000; Induced myeloid leukemia cell differentiation protein Mcl-1 (Homo sapiens), Q07820; inhibition, % at 21.7 µM; AID 1021, 2008; TR-FRET Mcl-1/Bid-Dy647 peptide binding;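 active = compounds that cut the binding signal by more than half at the single screening dose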;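 also: His-tagged Mcl-1 with europium anti-His antibody binding Bid BH3 peptide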
Target sequence (Q07820 whole entry, looked up): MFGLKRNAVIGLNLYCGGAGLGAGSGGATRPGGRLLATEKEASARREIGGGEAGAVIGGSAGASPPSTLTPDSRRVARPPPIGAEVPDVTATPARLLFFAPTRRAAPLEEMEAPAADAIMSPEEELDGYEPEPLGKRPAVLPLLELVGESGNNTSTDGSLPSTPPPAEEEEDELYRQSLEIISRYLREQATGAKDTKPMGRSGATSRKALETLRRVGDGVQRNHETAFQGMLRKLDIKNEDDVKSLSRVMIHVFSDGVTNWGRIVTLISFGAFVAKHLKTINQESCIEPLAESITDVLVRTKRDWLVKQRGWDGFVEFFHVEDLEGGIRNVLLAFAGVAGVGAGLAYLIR
14-3-3 Bad PPI: inhibitors of 14-3-3 zeta/Bad binding, primary screen, biochemical, TR-FRET, bovine 14-3-3 zeta; 14-3-3 protein zeta/delta (Bos taurus), P63103; TR-FRET 14-3-3zeta/Dy647-pBad peptide displacement, 1 h; inhibition, % at 21.7 µM; hit rate 0.71% among 220,000; AID 781, 2007;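 active = inhibition above about 70%, limit read from the data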
p47phox inh: p47phox/p22phox peptide binding inhibitors, primary screen, biochemical, uHTS, NADPH oxidase regulatory subunit. fluorescence polarization, 2 h. Neutrophil cytosol factor 1 (Homo sapiens), P14598. hit rate 0.53% among 220,000. inhibition, % at 24.7 µM;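 active = inhibition above about 30%, limit read from the data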
Calpain2 inh: inhibitors of pig calpain II, primary screen, biochemical, fluorogenic peptide substrate, 1536-well; hit rate 0.37% among 220,000; inhibition, % at 16 µM; purified calpain II, 30 min; AID 1236, 2008;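 active = inhibition above about 50%, limit read from the data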
Mcl-1 Bim block: inhibitors of Bim peptide binding to Mcl-1, primary screen, biochemical, bead-based flow cytometry, multiplex | Induced myeloid leukemia cell differentiation protein Mcl-1 (Homo sapiens), Q07820 | Bim peptide-Mcl-1 binding | inhibition, % at 10 µM | hit rate 0.1% among 190,000; in the data active = inhibition above about 40%
Mcl1 Noxa PPI: Mcl-1/Noxa binding inhibitors, primary screen, biochemical, TR-FRET, 1536-well; TR-FRET Mcl-1/Noxa peptide binding, 2 h; inhibition, % at 21.7 µM; hit rate 1.5% among 220,000; AID 1022, 2008;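 active = compounds that cut the protein-peptide binding signal by more than 50% relative to plate controls in a single-dose test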;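 also: His-tagged Mcl-1 with rhodamine Noxa BH3 peptide and terbium anti-His antibody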
Of the large screens only hits and unclear results are named; the others gave an inactive call.

CN(C)c1ccc(/C=C2\C(=N)N3C(=NC2=O)Sc2cc(S(C)(=O)=O)ccc23)cc1	Mcl1-Bid inh 63.6, Mcl1 Noxa PPI 59.9 (no result: Mcl-1 Bim block)
O=C1CCCC2=C1C(c1cccs1)Nc1ccc3ncccc3c12 (stereo unspecified)	none
C=CCn1c2ccccc2c2nnc(SC(CC)C(=O)Nc3sc4c(c3C#N)CCCC4)nc21 (stereo unspecified)	none
COc1ccc(CN(CC2CCCO2)C(=O)c2cc3sccc3n2C)c(OC)c1 (stereo unspecified)	none
CN(C)C(=O)/C(C#N)=C\c1cc(Br)c(Sc2ccc(Cl)cc2)o1	Mcl1-Bid inh 100
O=c1c2ccccc2sn1-c1ccc(S(=O)(=O)N2CCCC2)cc1	p47phox inh 30
CN1CCN(C(=S)c2cn(Cc3ccccc3F)c3ccccc23)CC1	Mcl1-Bid inh 85.5
CC(NC(=O)CCCCCN1C(=O)c2ccccc2C1=O)c1ccc2c(c1)CCCC2 (stereo unspecified)	Calpain2 inh 57
CCC(=O)N1N=C(c2ccc(NS(C)(=O)=O)cc2)CC1c1ccc(N(C)C)cc1 (stereo unspecified)	none
O=C(/C=C/c1cn(-c2ccccc2)nc1-c1cccnc1)N1CCCC1	none
COc1ccc(-n2c(SCc3cn4c(C)cccc4n3)nc3ccccc3c2=O)cc1OC	none
C#CCn1cc(C=C2C(=O)c3ccccc3C2=O)c2ccccc21	p47phox inh 81, Mcl1 Noxa PPI 55
O=C(/C=C1\NC2(CCCC2)Cc2ccccc21)C(=O)N/N=C/c1ccc(O)c(O)c1	Mcl1 Noxa PPI 89
N#Cc1ccc(Oc2nc(C#N)cc(-c3ccccc3)n2)cc1	none
Cc1nn(CC(=O)N/N=C/c2ccc3c(c2)OCO3)c(C)c1Br	14-3-3 Bad PPI 80.5
CC(C)COP(=O)(OCC(C)C)C(Nc1ccccc1)c1ccc2c(c1)OCO2 (stereo unspecified)	Calpain2 inh 51
Cc1ccc(Nc2nnc(SCC(=O)NC3CCS(=O)(=O)C3)s2)c(C)c1 (stereo unspecified)	none
CN(C)c1ccc(NC(=O)/C=C/c2c(Cl)cccc2Cl)cc1	Mcl1 Noxa PPI 82.6
CCCCCc1cc(=O)oc2c(C(CCN3CCCCC3)c3ccc4c(c3)OCO4)c(OC)cc(OC)c12 (stereo unspecified)	none (no result: Mcl-1 Bim block)
Cn1nc(CC(=O)Nc2ccc(N3CCN(C(=O)OC(C)(C)C)CC3)cc2)c2ccccc2c1=O	p47phox inh 30.9
Cc1cc(C)c2c(=O)n(CC(=O)NCCCN3CCOCC3)sc2n1	none
O=C(COC(=O)CCCN=C1NS(=O)(=O)c2ccccc21)NC(=O)NC1CCCC1	Mcl-1 Bim block 102
O=C(NCCc1ccccc1)C1CCN(Cc2ccccc2F)CC1	none
CC(=O)N(/N=C/c1cccc(C)c1)c1nc(-c2ccc(Br)cc2)cs1	Mcl1-Bid inh 99
Cc1cc(=O)[nH]c(SCC(=O)c2ccc3c(c2)NC(=O)CO3)n1	Mcl1-Bid inh 97 (no result: Mcl-1 Bim block)
CC1(C)CC(=O)C(N=Nc2ccc(-c3ccccc3)cc2)=C(O)C1	none
N#Cc1cc(-c2ccccc2)nc(Oc2ccccc2)n1	Mcl1-Bid inh 83
C=CCN1C(=O)/C(=C/c2ccsc2)SC1=S	Mcl-1 Bim block 64
Cc1nc(SCc2ccc(OCCC(C)C)cc2)n[nH]1	none
CCN(CC)C(=O)c1ccc2c(c1)nnn2C	none
Cc1ccc(-n2c(Cc3noc4ccccc34)n[nH]c2=S)cc1	none
CC(C)n1c(=S)[nH]c2c1c(=O)[nH]c(=O)n2C	Mcl1 Noxa PPI 54
COc1ccc2nc(/C=N/NC(=O)[C@H](C)NC(=O)OC(C)(C)C)ccc2c1	none
COC(=O)c1ccc(NC(=O)NC2CCCCC2)cc1	none
COc1ccc(-c2cc(C(=O)NCC3CCCO3)c3cc(C)ccc3n2)cc1 (stereo unspecified)	14-3-3 Bad PPI 77
CNC(=S)N1C2CCC1CC(NC(=O)NC13CC4CC(CC(C4)C1)C3)C2 (stereo unspecified)	none
NC(=O)/C(=C\c1ccccc1)NC(=O)c1ccc(NC(=O)c2ccccc2)cc1	none (no result: Mcl-1 Bim block)
